Results published in PubChem BioAssay.
The source made the active and inactive calls.

Assays:
[1] = test system: Plasmodium falciparum Sir2 (PF13_0152, Sir2A); experiment: Plasmodium falciparum Sir2A binding compounds – biochemical, small-molecule microarray, 635 nm fluorescence, primary screen (AID 1098); conditions: fluorescence 635 nm, higher = more signal;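 further: score merges spot fluorescence intensity with its signal-to-noise ratio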
[2] = probe aDKK1 binding to arrayed compounds – biochemical, biotinylated probe, 635/667 nm fluorescence, primary screen (AID 1099); conditions: small-molecule microarray, higher = more signal;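 further: score merges 667nm spot fluorescence with signal to noise across triplicate slides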
[3] = probe aCHRDL2 binding to arrayed compounds – biochemical, biotinylated probe, 635/667 nm fluorescence, primary screen (AID 1100); conditions: small-molecule microarray, higher = more signal
[4] = change in splice reporter luminescence, either direction, cell-based, HEK293, spliceosome inhibition project, primary screen (AID 1101); conditions: HEK293 splicing luciferase reporter, 24 h, higher = more signal, called active from +8 up or from −8 down;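 further: HEK293 cells carrying a splicing-competent luciferase reporter gene; test concentration not given here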
[5] = target: Fibroblast growth factor 10 (Homo sapiens) (UniProt O15520); experiment: compounds binding fibroblast growth factor 10 – biochemical, small-molecule microarray, 635 nm fluorescence, primary screen (AID 1102); conditions: FGF10 binding, fluorescence 635 nm, higher = more signal
[6] = test system: glycogen synthase kinase-3 (GSK3A per assay name; protocol says GSK3B); experiment: compounds binding glycogen synthase kinase-3 – biochemical, small-molecule microarray, 635 nm fluorescence, GSK3A, primary screen (AID 1103); conditions: fluorescence 635 nm, higher = more signal; further: the record names both GSK3A and GSK3B
[7] = target: Epidermal growth factor receptor (Homo sapiens) (UniProt P00533); experiment: compounds binding epidermal growth factor receptor – biochemical, small-molecule microarray, 635 nm fluorescence, primary screen (AID 1104); conditions: EGFR binding, higher = more signal;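 further: score merges 667 nm emission intensity with spot signal to noise over triplicate slides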
[8] = target: Follistatin-related protein 3 (Homo sapiens) (UniProt O95633); experiment: compounds binding follistatin-related protein 3 – biochemical, small-molecule microarray, 635 nm fluorescence, primary screen (AID 1105); conditions: FSTL3 binding, higher = more signal;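 further: score merges emission near 667 nm and signal to noise per printed spot across three slides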
[9] = target: Dickkopf-related protein 1 (Homo sapiens) (UniProt O94907); experiment: small molecules binding DKK1 protein – biochemical, small-molecule microarray, 635 nm fluorescence scan, primary screen (AID 1106); conditions: higher = more signal;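 further: score merges emission near 667 nm with signal to noise over three replicate slides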
[10] = test system: Inhibin beta A chain (activin A); experiment: small molecules binding activin A – biochemical, small-molecule microarray, 635 nm fluorescence scan, primary screen (AID 1107); conditions: INHBA, higher = more signal;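 further: mouse activin A protein probed at 4.33 µg/mL on printed slides; score merges bound-protein fluorescence near 667 nm with spot signal-to-noise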
[11] = test system: Human papillomavirus type 1a protein E7 (residues 44-93); experiment: small molecules binding HPV E7 44-93 – biochemical, small-molecule microarray, residues 44-93, 635 nm fluorescence, primary screen (AID 1108); conditions: fluorescence 635 nm, higher = more signal;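 further: E7 fragment applied at 1 µg/mL in TBST for 1 h at 4 C; score combines spot fluorescence with its signal to noise ratio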
[12] = hepatitis C replication reporter changes, two-sided – Huh7 cells, luciferase reporter, HCV replication inhibitor project, primary screen (AID 1109); conditions: Huh7 HCV replicon luciferase reporter, 48 h; higher = more signal;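 further: huh7 hepatoma cells harbouring a luciferase neomycin HCV replicon reporter; luciferase luminescence as measure of HCV replicon replication; test concentration not given here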
[13] = target: Left-right determination factor 2 (Homo sapiens) (UniProt O00292); experiment: small molecules binding LEFTY2 protein – biochemical, small-molecule microarray, 635 nm fluorescence scan, primary screen (AID 1110); conditions: higher = more signal
[14] = target: Calmodulin-1 (Homo sapiens) (UniProt P0DP23); experiment: small molecules binding calmodulin-1 with EGTA – biochemical, small-molecule microarray, Cy5-labelled CALM1, profiling panel (AID 1111); conditions: Cy5-CALM1 binding fluorescence, higher = more signal;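 further: labelled calmodulin applied in Tris saline Tween buffer holding calcium plus EGTA and DTT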
[15] = target: Calmodulin-1 (Homo sapiens) (UniProt P0DP23); experiment: small molecules binding Ca-loaded calmodulin-1 – biochemical, small-molecule microarray, Cy5-labelled CALM1, plus calcium, artefact control for SMM control-protein annotation, profiling panel (AID 1112); conditions: Cy5-CALM1 binding fluorescence, higher = more signal;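 further: score merges spot fluorescence with signal to noise from triplicate slides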
[16] = probe aWnt5a binding to arrayed compounds – biochemical, biotinylated probe, 635/667 nm fluorescence, primary screen (AID 1113); conditions: small-molecule microarray, higher = more signal;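 further: score merges 667 nm fluorescence intensity with signal-to-noise per printed feature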
[17] = probe aShh binding to arrayed compounds – biochemical, biotinylated probe, 635/667 nm fluorescence, primary screen (AID 1114); conditions: small-molecule microarray, higher = more signal;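 further: probe is biotin-labelled aShh protein from a stem cell growth factor screen; measures binding of labelled protein to compounds printed on the slide; score merges feature fluorescence at 667 nm with signal-to-noise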
[18] = probe aNog binding to arrayed compounds – biochemical, biotinylated probe, 635/667 nm fluorescence, primary screen (AID 1115); conditions: small-molecule microarray, higher = more signal;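 further: probe is biotinylated aNog protein used at 0.15 µg/mL for 1 h at 4 C; z-score combines 667 nm fluorescence of each spot with its signal to noise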
[19] = target: Torsin-1A-interacting protein 1 (Homo sapiens) (UniProt Q5JTV8); experiment: compound microarray binding of lysate hLAP1 – cell lysate, small-molecule microarray, COS7 lysate, 635/667 nm fluorescence, primary screen (AID 1116); conditions: 635 nm fluorescence, higher = more signal
[20] = target: Alpha-bungarotoxin (Bungarus multicinctus) (UniProt P60615); experiment: compounds binding labelled alpha-BTX control protein – biochemical, small-molecule microarray, Alexa647 label, 635/667 nm fluorescence, artefact control for SMM control protein annotation, profiling panel (AID 1117); conditions: alpha-BTX-A647 binding fluorescence, higher = more signal
Chain of Alpha-bungarotoxin (Bungarus multicinctus) (P60615 whole entry, looked up): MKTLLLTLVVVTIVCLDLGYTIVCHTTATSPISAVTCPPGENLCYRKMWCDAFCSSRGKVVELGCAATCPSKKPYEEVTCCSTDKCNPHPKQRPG

Chain of Fibroblast growth factor 10 (Homo sapiens) (O15520 whole entry, looked up): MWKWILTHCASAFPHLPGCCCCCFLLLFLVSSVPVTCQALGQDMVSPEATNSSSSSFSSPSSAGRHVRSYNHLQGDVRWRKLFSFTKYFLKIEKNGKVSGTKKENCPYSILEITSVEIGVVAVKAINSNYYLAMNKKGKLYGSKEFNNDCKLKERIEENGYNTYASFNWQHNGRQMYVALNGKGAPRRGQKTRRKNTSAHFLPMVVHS
Chain of Left-right determination factor 2 (Homo sapiens) (O00292 whole entry, looked up): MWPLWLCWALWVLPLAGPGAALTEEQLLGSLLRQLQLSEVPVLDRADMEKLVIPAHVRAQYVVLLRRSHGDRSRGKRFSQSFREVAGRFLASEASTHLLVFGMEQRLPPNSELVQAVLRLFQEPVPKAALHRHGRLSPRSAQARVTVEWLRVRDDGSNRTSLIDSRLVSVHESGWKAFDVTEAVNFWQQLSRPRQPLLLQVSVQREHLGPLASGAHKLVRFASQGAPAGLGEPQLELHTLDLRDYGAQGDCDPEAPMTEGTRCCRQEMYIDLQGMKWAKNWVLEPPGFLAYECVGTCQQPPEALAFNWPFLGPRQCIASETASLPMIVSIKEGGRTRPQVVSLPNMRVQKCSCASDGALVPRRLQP
Chain of Follistatin-related protein 3 (Homo sapiens) (O95633 whole entry, looked up): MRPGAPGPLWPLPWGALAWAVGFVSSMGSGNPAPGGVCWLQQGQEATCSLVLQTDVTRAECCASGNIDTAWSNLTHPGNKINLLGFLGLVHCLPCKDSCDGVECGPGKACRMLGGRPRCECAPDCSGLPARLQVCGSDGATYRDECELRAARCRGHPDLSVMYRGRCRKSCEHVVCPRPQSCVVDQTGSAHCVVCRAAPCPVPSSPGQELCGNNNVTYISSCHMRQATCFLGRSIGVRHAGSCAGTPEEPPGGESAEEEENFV
Chain of Torsin-1A-interacting protein 1 (Homo sapiens) (Q5JTV8 whole entry, looked up): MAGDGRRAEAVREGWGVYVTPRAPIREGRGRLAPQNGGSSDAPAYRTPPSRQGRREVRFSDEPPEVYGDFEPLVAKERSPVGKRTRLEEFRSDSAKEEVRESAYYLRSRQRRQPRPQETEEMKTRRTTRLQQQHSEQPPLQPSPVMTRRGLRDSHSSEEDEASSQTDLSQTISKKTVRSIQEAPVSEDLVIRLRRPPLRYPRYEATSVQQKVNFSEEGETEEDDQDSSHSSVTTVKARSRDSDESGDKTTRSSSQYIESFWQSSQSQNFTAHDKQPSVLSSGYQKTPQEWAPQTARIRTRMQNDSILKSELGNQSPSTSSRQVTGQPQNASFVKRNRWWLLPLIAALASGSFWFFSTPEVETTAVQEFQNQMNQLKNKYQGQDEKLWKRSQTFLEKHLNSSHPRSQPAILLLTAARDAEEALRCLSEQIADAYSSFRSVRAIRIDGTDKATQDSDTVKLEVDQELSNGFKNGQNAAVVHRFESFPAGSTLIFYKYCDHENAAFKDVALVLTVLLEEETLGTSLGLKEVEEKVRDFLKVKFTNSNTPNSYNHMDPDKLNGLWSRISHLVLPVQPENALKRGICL
Chain of Dickkopf-related protein 1 (Homo sapiens) (O94907 whole entry, looked up): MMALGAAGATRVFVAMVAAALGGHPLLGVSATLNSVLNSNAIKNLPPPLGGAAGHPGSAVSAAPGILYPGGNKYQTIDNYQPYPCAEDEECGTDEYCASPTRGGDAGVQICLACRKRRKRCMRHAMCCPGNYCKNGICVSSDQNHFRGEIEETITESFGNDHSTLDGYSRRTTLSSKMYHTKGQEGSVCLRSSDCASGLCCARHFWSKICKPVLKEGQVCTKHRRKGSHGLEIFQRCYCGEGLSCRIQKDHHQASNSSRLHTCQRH
Chain of Epidermal growth factor receptor (Homo sapiens) (P00533 whole entry, looked up): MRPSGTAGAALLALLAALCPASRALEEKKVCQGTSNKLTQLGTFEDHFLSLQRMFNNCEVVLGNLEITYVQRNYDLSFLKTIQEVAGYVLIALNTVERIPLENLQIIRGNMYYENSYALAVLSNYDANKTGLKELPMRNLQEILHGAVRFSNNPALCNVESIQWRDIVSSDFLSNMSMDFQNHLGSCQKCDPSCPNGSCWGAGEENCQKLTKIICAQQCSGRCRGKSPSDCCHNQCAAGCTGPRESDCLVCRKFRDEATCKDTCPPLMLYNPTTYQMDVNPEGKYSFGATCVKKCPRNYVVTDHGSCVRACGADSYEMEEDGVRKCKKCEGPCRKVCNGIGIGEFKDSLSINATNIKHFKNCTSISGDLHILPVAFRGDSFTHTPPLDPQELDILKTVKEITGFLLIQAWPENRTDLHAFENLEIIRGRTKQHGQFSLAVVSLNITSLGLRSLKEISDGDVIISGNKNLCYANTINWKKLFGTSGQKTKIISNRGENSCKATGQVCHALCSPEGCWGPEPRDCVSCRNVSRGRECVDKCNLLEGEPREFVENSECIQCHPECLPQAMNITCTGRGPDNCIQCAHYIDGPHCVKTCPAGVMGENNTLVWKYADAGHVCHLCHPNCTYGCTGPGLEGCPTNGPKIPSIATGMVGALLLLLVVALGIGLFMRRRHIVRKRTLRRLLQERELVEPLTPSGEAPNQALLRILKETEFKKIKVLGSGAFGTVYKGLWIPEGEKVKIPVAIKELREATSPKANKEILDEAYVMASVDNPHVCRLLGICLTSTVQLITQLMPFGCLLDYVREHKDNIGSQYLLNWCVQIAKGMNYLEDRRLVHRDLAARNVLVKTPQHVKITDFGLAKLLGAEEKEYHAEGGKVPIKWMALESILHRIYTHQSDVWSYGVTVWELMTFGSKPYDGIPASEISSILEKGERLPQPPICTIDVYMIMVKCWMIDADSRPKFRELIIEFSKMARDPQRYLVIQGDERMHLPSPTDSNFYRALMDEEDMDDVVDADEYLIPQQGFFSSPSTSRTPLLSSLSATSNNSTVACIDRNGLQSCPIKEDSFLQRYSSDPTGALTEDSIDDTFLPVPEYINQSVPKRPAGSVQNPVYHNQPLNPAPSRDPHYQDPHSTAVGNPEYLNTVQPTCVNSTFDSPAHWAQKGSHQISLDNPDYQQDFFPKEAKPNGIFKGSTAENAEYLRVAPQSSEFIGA

Row | SMILES | composite z-score [1] | composite z-score [2] | composite z-score [3] | z-score [4] | composite z-score [5] | composite z-score [6] | composite z-score [7] | composite z-score [8] | composite z-score [9] | composite z-score [10] | composite z-score [11] | z-score [12] | composite z-score [13] | composite z-score [14] | composite z-score [15] | composite z-score [16] | composite z-score [17] | composite z-score [18] | composite z-score [19] | composite z-score [20]
1 | CCOC(=O)C1=CC[C@@H](c2ccc(N(CC)CC)cc2)N(S(=O)(=O)c2ccc(C)cc2)[C@H]1c1ccc([N+](=O)[O-])cc1 | 0.468 | 0.592 | 1.33 | -1.26 (inactive) | -0.69 | -1.04 | -1.17 | -0.966 | -1.59 | 1.04 | 1.24 | -0.83 | -1.76 | 0.863 | -0.378 | -0.0472 | -0.0035 | 0.587 | 0.923 | 0.274
2 | CC(=O)NCCCC[C@@H]1NC(=O)[C@H]2C[C@@H](C(=O)NCCCCCN)[C@@H](c3cccc(OCCO)c3)N2C1=O | 0.878 | -0.0159 | 0.366 | -1.77 (inactive) | 0.757 | 0.4 | 0.103 | 0.0957 | 0.142 | 0.602 | 0.783 | 0.572 | 0.0306 | 1.27 | 1.35 | -0.0403 | -0.0119 | -0.392 | 0.718 | 1.82
3 | C=C(CCCC)/C(=C/C[C@@H](OC(=O)c1ccncc1)c1ccccc1OCCO)c1cc(C(=O)OC)ccc1OC | 0.96 | -0.0551 | -0.133 | -0.322 (inactive) | 0.659 | 0.272 | 0.145 | 0.422 | 0.135 | 0.851 | 1.4 | -2.61 | 0.0979 | -0.154 | -0.351 | -0.0735 | -0.0626 | -0.518 | 0.603 | 1.93
4 | O=C1C[C@@](C(=O)NCc2ccccc2)(c2ccc([N+](=O)[O-])cc2)[C@@H](c2ccc(CO)cc2I)N1C1CCCCC1 | 0.838 | 1.78 | 0.652 | -0.551 (inactive) | 0.7 | 1.16 | 0.768 | 1.33 | 0.876 | 0.654 | 1.14 | -2.36 | 0.597 | 0.261 | 0.315 | 0.0733 | 0.192 | -0.175 | 0.52 | 0.414
5 | C=CC[C@]1(C(=O)N2CCOCC2)N=C(c2ccc(OCCCO)cc2)O[C@H]1c1ccccc1CN=[N+]=[N-] | 1.55 | 0.0557 | 0.948 | -0.244 (inactive) | 1.24 | 0.0251 | -0.124 | 0.879 | -0.121 | 0.58 | 1.42 | -1.85 | 0.366 | 1.84 | 0.403 | 0.127 | 0.398 | 1.88 | 1.94 | 0.948
6 | COCCCNC(=O)[C@@H]1c2ccccc2C(=O)N(Cc2cc(F)cc(C(F)(F)F)c2)[C@H]1c1ccc(CO)cc1 | 1.69 | -0.0674 | 0.998 | -0.0265 (inactive) | -1.38 | -1.72 | -1.47 | -1.13 | -1.35 | -0.104 | -1.6 | -0.252 | -1.36 | -0.365 | -0.167 | -0.212 | -0.153 | -0.285 | -1.13 | -0.4
7 | CO[C@H]1O[C@H](CO)[C@@H](OC(=O)c2ccc(Br)cc2)[C@@H]2OC(=O)[C@H](Cc3cccc(Br)c3)C/C=C/C[C@@H](Cc3cccc(Br)c3)C(=O)O[C@@H]12 | 0.418 | 0.649 | 0.78 | 0.0118 (inactive) | 1.04 | 0.559 | 0.194 | 0.914 | 0.189 | 0.602 | 0.549 | -2.15 | 0.985 | 0.622 | 0.0872 | -0.113 | 0.317 | -0.172 | 0.323 | 0.867
8 | COC(=O)[C@@]1(Cc2ccc(F)cc2)[C@@H]2[C@@H](CC(=O)[C@H]2CC(=O)C(=O)N2CCCC2)CN1C(=O)c1ccccc1 | 1.16 | 0.942 | 0.807 | -0.98 (inactive) | 1.11 | 1.3 | -0.121 | 1.02 | -0.0822 | 0.85 | 1.43 | -2.01 | -0.412 | 2.17 | 1.01 | 0.135 | 0.338 | 2.34 | 0.739 | 1.03
9 | [N-]=[N+]=Nc1ccccc1[C@@H]1OC(c2ccc(OCCCO)cc2)=N[C@]1(CCS(=O)(=O)c1ccccc1)C(=O)NCc1ccccc1 | 1.29 | 1.24 | 1.28 | 0.385 (inactive) | 1.25 | 0.309 | 0.0329 | 1.18 | -0.244 | 1.06 | 1.41 | 0.0858 | 0.343 | 2.03 | 0.603 | 0.0338 | 0.0469 | 1.6 | 2.15 | 1.9
10 | OCCCC1=CC(c2cccs2)N(Cc2cccc(OC(F)(F)F)c2)CC1 (stereo not given) | 1.32 | -0.14 | -0.138 | -0.733 (inactive) | -0.566 | -0.729 | -0.547 | -0.537 | -0.015 | 0.756 | -0.571 | -2.1 | -0.0424 | -0.957 | 0.639 | -0.13 | -0.221 | 1.41 | -0.0673 | -0.0302
11 | CN1C(=O)C2C=CC(C(O)c3ccc(F)cc3)N(N3CCCCC3)C2C1=O (stereo not given) | 1.56 | 1.3 | 1.33 | 0.981 (inactive) | 0.252 | 0.432 | -0.406 | -0.0733 | -1.3 | 1.23 | 0.491 | 0.269 | -0.781 | 1.72 | 1.23 | 0.212 | 0.949 | 0.893 | 2.05 | 0.164
12 | C=CCOC(=O)[C@@H]1[C@H]2C(=O)O[C@H](c3ccccc3)[C@H](c3ccccc3)N2[C@H](c2ccc(OCCOC(=O)[C@@H]3C[C@@H]4C(=O)N5CCC[C@H]5C(=O)N4[C@@H]3c3cccc(OCCO)c3)cc2)[C@@]12C(=O)Nc1ccc(I)cc12 | 1.04 | -0.297 | -0.121 | -0.64 (inactive) | 1.18 | 1.12 | 0.754 | 1.11 | 1.1 | 0.607 | 1.31 | -1.01 | 0.56 | 1.25 | -0.141 | -0.0718 | -0.264 | -0.342 | 0.972 | 1.11
13 | C=C(/C(=C/C[C@@H](OC(=O)c1ccncc1)c1ccccc1OCCO)c1cnc2ccccc2c1)C(C)C | 0.25 | 0.0171 | -0.21 | -2.43 (inactive) | 1.55 | 1.29 | 1.23 | 1.61 | 0.413 | 1.77 | 1.4 | -4.46 | 0.935 | 0.273 | -0.531 | 0.0044 | -0.195 | 0.0588 | 1.23 | 3.08
14 | N#Cc1ccc(NN2C(C(O)c3ccccc3)C=CC3C(=O)N(c4ccccc4)C(=O)C32)cc1 (stereo not given) | 1.3 | 0.313 | 0.557 | 1.3 (inactive) | 0.968 | -0.353 | -0.0382 | 0.441 | -0.257 | 0.658 | 0.117 | 0.335 | -0.135 | -0.0722 | -0.162 | 0.0797 | -0.102 | 0.642 | -0.113 | 0.153
15 | CN1C(=O)C2C=CC(C(O)C3CCCCC3)N(N(c3ccccc3)c3ccccc3)C2C1=O (stereo not given) | -0.941 | 0.993 | 0.895 | 1.12 (inactive) | 0.189 | -1.14 | -1.34 | -1.14 | -1.28 | 1.48 | -1.93 | -0.15 | -0.939 | 0.142 | 0.405 | 0.204 | 0.117 | 0.0294 | 0.0416 | -0.232
16 | Cc1ccc(N2C(=O)c3ccccc3[C@](C)(C(=O)NC(C)C)[C@@H]2c2ccc(CO)cc2)nc1 | 0.118 | -0.0537 | 1.04 | 0.415 (inactive) | -1.22 | -0.738 | -1.21 | -2.01 | -1.63 | -2.54 | -1.24 | -0.406 | -3.6 | -1.12 | -0.862 | -0.219 | -0.49 | -0.441 | 0.177 | 0.24
17 | Cc1ccc(C(C)CC(O)C2C=CC3C(=O)N(Cc4ccccc4)C(=O)C3N2n2cnnc2)o1 (stereo not given) | 0.755 | 1.85 | 1.03 | -0.665 (inactive) | 0.841 | 0.866 | 0.0138 | 0.668 | -0.484 | 1.09 | 1.22 | 0.236 | -0.304 | 0.455 | 0.0454 | 0.688 | 0.765 | 2.12 | 0.342 | 0.279
